A selection: hits, their analogues and other compounds. The true share with any hit is near 3.9%.
esBAF inh = SWI/SNF esBAF complex inhibition; AID 602393; actives 2% (n = 350,000); mouse ES cells, Bmi1-luciferase knock-in reporter, 24 h; 100% = twice the neutral-well signal; reporter increase, % at 12.5 µM; in the data active = activation above about 40%; inconclusive = no clear call, values can overlap the other calls;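 note: 0% = median of the plate's neutral control wells and 100% = double that signal; a rise in the Bmi1 reporter signal indicates esBAF inhibition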
HSF-1 act = increases HSF-1 driven luciferase reporter signal | NIH3T3-HGL HSF-1 luciferase reporter, MG132, 8 h; 100% = twice DMSO control signal | activation, % at 9 µM | actives 1.7% (n = 300,000) | AID 504408;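 active = mean replicate activation of at least 50% with a set share of replicates each reaching 50%; inconclusive = only one of those two conditions met; inactive = mean below 50% and too few replicates reaching it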;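 note: 0% = median of the neutral control wells and 100% = twice that signal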
HSF1 inh = HSF1 inhibition; NIH3T3-HGL HSE-luciferase, MG132-induced, luminescence 8 h; stronger effect = lower value; activity change, negative = inhibition, % at 7.5 µM (by protocol); actives 0.77% (n = 300,000); AID 2098;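 active = more than half of replicate wells show activity change below -50%, luminescence cut by over half; inconclusive = some wells, but at most half, below -50%; inactive = no replicate well below -50%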;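 note: luciferase reports HSF-1 transcriptional activity via heat shock element; 0% = median of DMSO wells and -100% = zero luminescence signal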
MITF TRPM1 HTS = MITF TRPM1 promoter activation in melanoma cells | SK-MEL-5 TRPM1-promoter luciferase, 24 h; % of positive control, neutral wells = 0 | activation, % at 12.5 µM | actives 0.75% (n = 300,000) | AID 588334;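 active = mean activation of at least 80% with every replicate also reaching 80%; inconclusive = mean reaches 80% but some replicate falls short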;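 note: 0% = neutral control wells and 100% = parthenolide positive control wells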
Wnt act = activates Wnt/beta-catenin signaling in a reporter cell assay; activator, plate reader; activation, % at 9.35 µM; actives 1.2% (n = 300,000); in the data active = activation above about 30%, passing the limit was not always enough; inconclusive = no clear call, values can overlap the other calls;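 note: 0% = neutral control wells and 100% = positive control wells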
Starred values were filed as active, the others as inactive; ? = inconclusive; nt = no result shown.

SMILES	esBAF inh	HSF-1 act	HSF1 inh	MITF TRPM1 HTS	Wnt act
C[C@@H]1CCCCO[C@H](CN(C)Cc2ccc(C(=O)Nc3ccccc3N)cc2)[C@@H](C)CN([C@@H](C)CO)C(=O)c2cc(NS(=O)(=O)c3ccc(Cl)cc3)ccc2O1	-14.4	nt	nt	nt	nt
CCC(=O)N(C)C[C@H]1Oc2ncc(C#C[C@@H](C)O)cc2C(=O)N([C@H](C)CO)C[C@H]1C	1.7	nt	nt	nt	nt
O=C(C[C@H]1CC[C@H]2NC[C@H](O)COC[C@@H]2O1)NCCc1ccncc1	-2.6	nt	nt	nt	nt
CCOc1ccc(NC(=O)CN(C)S(=O)(=O)c2cccs2)cc1	54.0*	1.5	-5.4	40.0	nt
Cn1c(=N)n(CC(=O)c2ccccc2)c2ccccc21	-59.2	5.4	-1.9	nt	2.4
O=C(Cc1ccc(Br)cc1)Nc1nc2ccccc2[nH]1	16.5	20.5	3.9	17.4	2.3
O=C1CCC(=O)N1CCSC(=S)N1CCOCC1	nt	-7.5	-5.5	nt	34.5*
COC(=O)C[C@H]1CC[C@@H]2[C@@H](COc3ccc(NS(=O)(=O)c4cccc(F)c4)cc3C(=O)N2C)O1	1.4	nt	nt	nt	nt
CC(=O)c1ccc(NC(=O)NC2CCCCCCC2)cc1	68.2*	nt	nt	73.9	?
COc1ccc(C(=O)Cn2c(=N)n(C)c3ccccc32)cc1	87.4*	34.4	21.3	nt	1.4
COc1ccc(NC(=O)Nc2ccc3c(c2)[C@H]2C[C@H](CC(=O)NCc4ccccc4F)O[C@@H](CO)[C@H]2O3)cc1	-2.0	nt	nt	nt	nt
COc1ccc(NC(=O)N(C)C[C@H]2Oc3ccc(NC(=O)Nc4ccccc4)cc3C(=O)N([C@H](C)CO)C[C@@H]2C)cc1	-1.8	nt	nt	nt	nt
N#CC1=C(N)Oc2cc(N)ccc2C1c1ccccc1Cl (stereo unspecified)	4.7	-71.3	-61.4*	nt	1.7
C[C@@H]1CCCCO[C@H](CN(C)Cc2ccc(C(=O)O)cc2)[C@H](C)CN([C@@H](C)CO)C(=O)c2cc(NC(=O)Nc3cccc4ccccc34)ccc2O1	-0.6	nt	nt	nt	nt
Nc1[nH]n(-c2ccccc2)c(=O)c1N=Nc1ccc2c(c1)OCCO2	-7.3	-23.6	-7.7	61.1	34.4*
COCCNC(=O)C[C@@H]1C[C@H]2c3cc(NC(=O)Nc4ccc(OC)cc4)ccc3O[C@H]2[C@@H](CO)O1	4.3	nt	nt	nt	nt
COc1ccccc1Oc1cc(C#N)c(C#N)cc1-n1nnc2ccccc21	-8.4	78.7*	45.9	-21.7	-1.5
C/C(=N\NC(=O)c1ccncc1)c1cccc(NC(=O)c2ccc(C(C)(C)C)cc2)c1	38.2	8.2	6.4	37.3	34.8*
Cc1cccc(NC(=O)c2ccc3c(c2)OCCO3)c1C	54.7*	49.5	20.1	113.0*	5.7
CN(C)N=Nc1ccc(S(N)(=O)=O)cc1	2.2	5.3	6.4	-3.8	-1.2
O=S(=O)(Nc1ccncc1)c1ccc(Cl)cc1	-1.0	-77.4	-71.4*	nt	nt
COc1ccc(S(=O)(=O)Nc2cccc3c2O[C@@H](CN(C)C)[C@@H](C)CN([C@H](C)CO)C3=O)cc1	-1.8	nt	nt	nt	nt
CCCCOC(=O)Nc1ccc(N2CCCCC2)cc1	8.0	48.5	30.7	nt	73.7*
Fc1cccc2sc(Nc3nc4ccccc4s3)nc12	?	46.9	34.7	29.3	36.3*
CNC[C@@H]1Oc2cc(C#CC3CCCC3)ccc2S(=O)(=O)N([C@H](C)CO)C[C@H]1C	-1.8	nt	nt	nt	nt
SMILES	esBAF inh	HSF-1 act	HSF1 inh	MITF TRPM1 HTS	Wnt act
O=C(O)c1ccc(N/C(=N\S(=O)(=O)c2ccc(Cl)cc2)c2ccccc2)cc1	0.5	-1.9	-3.6	-6.5	3.2
CCN(CC(=O)Nc1c(F)cccc1F)C(=O)CNC(=O)c1cccs1	-4.3	6.9	-1.3	-11.2	38.2*
N#C[C@H]1[C@@H](c2ccccc2)[C@@H](CO)N1C(=O)c1cc(Cl)cc(Cl)c1	1.9	nt	nt	nt	nt
O=C(Nc1ccccc1)OCC1COC(c2ccccc2)(c2ccccc2)O1 (stereo unspecified)	nt	nt	nt	4.1	48.8*
C[C@@H]1CN([C@@H](C)CO)S(=O)(=O)c2ccc(C#Cc3ccncc3)cc2O[C@H]1CN(C)C(=O)C1CCC1	3.5	nt	nt	nt	nt
C[C@@H]1CN([C@H](C)CO)C(=O)c2cc(-c3cccc(C#N)c3)cnc2O[C@H]1CN(C)C(=O)c1ccccn1	-0.3	nt	nt	nt	nt
Cc1ccc([N+](=O)[O-])cc1NC(=S)NC(=O)c1ccco1	9.1	-11.5	-7.1	9.0	nt
COc1ccc(-c2cn3cc(C)ccc3n2)cc1F	-37.4	59.2*	23.9	-12.6	0.6
COc1ccc(NC(=O)Nc2ccc(Br)cn2)cc1	nt	47.9	11.2	87.1*	27.2
Cc1cc(C)n2nc(C(=O)Nc3ccc4c(c3)CCC4)nc2n1	56.5*	9.6	2.0	48.5	20.0
CCC(C)C(=O)N1CCc2cc(-c3csc(N)n3)ccc21 (stereo unspecified)	53.3*	29.1	-0.2	67.9	nt
O=C(N/N=C/c1cccc(F)c1)c1c(O)c2ccccc2[nH]c1=O	nt	-6.4	-6.6	-44.5	-4.1

Assay outcomes as filed in PubChem.
